Hits are enriched below; roughly 1.2% of the tested compounds scored in any of these assays.
RGS16-Gao HTS: regulators of human RGS16-Galphao interaction; O15492+P09471; bead-based flow cytometry RGS16-Galphao binding, fluorescence; actives lie on both sides; binding response (% of control), % at 10 µM; hit rate 0.38% among 220,000; call rule not given here;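 note: Galphao activated by GDP with aluminum fluoride before binding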
Target sequence (O15492 whole entry, looked up): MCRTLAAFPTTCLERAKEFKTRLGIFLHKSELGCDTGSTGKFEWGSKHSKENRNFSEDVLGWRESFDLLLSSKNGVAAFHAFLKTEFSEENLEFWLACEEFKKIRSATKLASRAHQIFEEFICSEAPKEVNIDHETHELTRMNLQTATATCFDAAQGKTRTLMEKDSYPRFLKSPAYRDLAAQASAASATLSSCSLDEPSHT
Target sequence (P09471 whole entry, looked up): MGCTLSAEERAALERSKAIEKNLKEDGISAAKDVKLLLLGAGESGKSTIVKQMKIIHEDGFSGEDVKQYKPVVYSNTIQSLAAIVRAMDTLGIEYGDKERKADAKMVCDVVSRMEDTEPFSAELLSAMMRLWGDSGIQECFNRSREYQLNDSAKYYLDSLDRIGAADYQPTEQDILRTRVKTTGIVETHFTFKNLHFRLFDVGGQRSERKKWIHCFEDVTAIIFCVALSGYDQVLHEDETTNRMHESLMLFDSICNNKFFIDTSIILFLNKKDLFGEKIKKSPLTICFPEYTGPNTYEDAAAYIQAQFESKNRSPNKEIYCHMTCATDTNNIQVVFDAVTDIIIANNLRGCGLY
RGS7-Gao reg: regulators of human RGS7-Galphao interaction | P09471 | Multiplexed bead flow cytometry, RGS7-Galphao binding; actives lie on both sides | binding response (% of control), % at 10 µM | hit rate 0.35% among 220,000 | AID 1439; in the data active = binding response below about 49% or above about 150%; inconclusive = no clear call, values can overlap the other calls; inactive = in between;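 note: fluorescent Galphao held in activated GDP-AlF4 state binding bead-coupled RGS7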
Target sequence (P09471 whole entry, looked up): as above
Avidin bead fluor: compound fluoresces at 488/530 nm on avidin beads. compound fluorescence 488/530 nm, flow cytometry; active compounds read high. fluorescence (KMESF) at 10 µM. hit rate 0.38% among 220,000; in the data active = fluorescence above about 47
RGS4-Gao reg: human RGS4-Galphao interaction regulation; P09471; Multiplexed bead flow cytometry, RGS4-Galphao binding; actives lie on both sides; binding response (% of control), % at 10 µM; hit rate 0.33% among 220,000; AID 1415; in the data active = binding response below about 49% or above about 150%; inactive = in between;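 note: fluorescent Galphao activated with aluminum fluoride binding bead-coupled RGS4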
RGS8-Gao: regulators of human RGS8-Galphao interaction; multiplexed bead flow cytometry, RGS8-Galphao binding; actives lie on both sides; hit rate 0.34% among 220,000; response (percent of control binding), % at 10 µM; P09471; in the data active = response below about 60% or above about 140%; inactive = in between;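 note: Galphao activated as the GDP aluminium fluoride complex binding bead-coupled RGS8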
GSH fluor: GSH bead compound fluorescence profile | AID 1776 | fluorescence (KMESF) at 10 µM | GSH beads flow cytometry, compound fluorescence 488/530 nm; active compounds read high | hit rate 0.25% among 190,000; in the data active = fluorescence above about 89;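 note: glutathione beads carrying GST-tagged Bcl family fusion proteins plus one bare bead set; values are compound well signal with DMSO vehicle wells as background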
An asterisk follows results filed as active; ? = inconclusive; nt = no result shown; [ ] = another dose, or the depositor's remark.

SMILES | RGS16-Gao HTS | RGS7-Gao reg | Avidin bead fluor | RGS4-Gao reg | RGS8-Gao | GSH fluor
COc1ccc(-c2noc(CN3CCCC(OCc4ccccn4)C3)n2)cc1 (stereo not given) | 101 | ? | 7 | 100 | 101 | nt
C=CCn1c(-c2ccc(C)cc2)nc2ccccc21 | 105 | 114 | 47* | 103 | 101 | 31
Cc1c(/C=N\NC(=O)c2csc3ccccc23)cnn1C | 106 | 127 | 54* | 110 | 102 | 23
CC(=O)Nc1cccc(OCC(=O)NS(=O)(=O)c2ccc(Cl)cc2)c1 | 107 | 104 | 28 | 104 | 100 | 99*
O=C(COc1ccc(NS(=O)(=O)c2ccc(F)cc2)cc1)N1CCOCC1 | 101 | 99 | 13 | 105 | 104 | 12
O=[N+]([O-])c1ccc(-n2cnc3ccccc32)c([N+](=O)[O-])c1 | 97 | 92 | 6 | 97 | 97 | 17
Cc1ccc(-n2c(C)nn(Cc3ccc([N+](=O)[O-])cc3)c2=O)cc1 | 104 | ? | 9 | 100 | 99 | 14
N#CCSc1nnc2sc3ccccc3n12 | 101 | 98 | 6 | 102 | 104 | 23
NNC(=O)c1csc(Cc2c(Cl)sc3ccc(Cl)cc23)n1 | 98 | ? | 8 | 94 | 99 | nt
Cc1cc(C)n(-c2cc(N3CCN(C(=O)c4cccc(Br)c4)CC3)ccc2[N+](=O)[O-])n1 | 104 | 102 | 11 | 100 | 102 | 25
N#C/C(=C\c1ccccc1)C(=O)N(c1ccccn1)C1CCCCC1 | 100 | 97 | 15 | 100 | 101 | 16
Cc1nn(CC#N)c(=O)n1-c1ccccc1 | 97 | 98 | 7 | 99 | 98 | 262*
CCOc1ccc(OCC)c(NC(=O)C2CCCN(c3ncccn3)C2)c1 (stereo not given) | 105 | 103 | 7 | 104 | 103 | 264*
O=C(CSc1nc2cc(Cl)ccc2s1)c1ccco1 | 98 | 95 | 15 | 96 | 99 | 8
CCCCCCc1cc2cc(-c3nnc(-c4ccccc4O)o3)c(=O)oc2cc1O | 111 | 109 | 26 | 111 | 100 | 26
CCC(C)c1ccc(NC(=O)COc2c(F)c(F)c(C(F)(F)F)c(F)c2F)cc1 (stereo not given) | 97 | 102 | 10 | 100 | 98 | 10
CCOc1ccc(C2C(C(C)=O)=C(O)C(=O)N2CCc2c[nH]c3ccccc23)cc1 (stereo not given) | 101 | 100 | 13 | 102 | 101 | 13
Nc1cc(=O)[nH]c(SCC(=O)NNC(=O)Cc2ccccc2)n1 | 92 | ? | 13 | 95 | 98 | 13
CCOc1ccc2nc3c(cc2c1)CN(CCOC)C(=NC)S3 | 108 | 105 | 5 | 99 | 100 | 114*
O=C(COC(=O)c1cc(Br)ccc1Cl)NC1CCCC1 | 94 | ? | 10 | 90 | 92 | 19
CCCn1c(N2CCOCC2)nc2c1c(=O)[nH]c(=O)n2C | 97 | 119 | 60* | 105 | 96 | 36
CCCn1c2c(c(O)c(C(=O)NCc3ccccc3)c1=O)CCCC2 | 100 | 113 | 54* | 105 | 103 | 15
Cc1ccc(Cl)cc1NC(=O)COC(=O)CC1CC2CCC1C2 (stereo not given) | 104 | 105 | 9 | 102 | 105 | 262*
O=C(CN1C(=O)/C(=C/c2ccccc2F)Sc2ccccc21)N1CCN(c2ccccn2)CC1 | 113 | 103 | 25 | 104 | 108 | 12
NCCSc1c(-c2ccccc2)[nH]c2ccccc12 | -3.3* | -8.4* | -1 | 5.5* | 13* | 17
SMILES | RGS16-Gao HTS | RGS7-Gao reg | Avidin bead fluor | RGS4-Gao reg | RGS8-Gao | GSH fluor
Cc1ccc(N2CCC(N3CCN(C4CCCCC4)C(CCO)C3)CC2)cc1 (stereo not given) | 101 | 103 | 3 | 103 | 104 | 10
COc1ccc(OC)c(NS(=O)(=O)c2ccc(Cl)nc2)c1 | 87 | 101 | 0 | 100 | 96 | 6
COc1ccc(CCNC(=O)CN(c2ccccc2OC)S(C)(=O)=O)cc1OC | 107 | 103 | 8 | 105 | 104 | 263*
CCCCSc1ncc(C(=O)OCC)c(N)n1 | 101 | 96 | 4 | 101 | 102 | 129*
Cc1ccc(Cn2c(=N)n(CC(=O)c3ccccc3)c3ccccc32)cc1 | 111 | 106 | 9 | 102 | 103 | 9
CCCCS(=O)(=O)C1CCS(=O)(=O)C1 (stereo not given) | 97 | 96 | 20 | 94 | 100 | 10
Cc1ccc(-c2cc(C(=O)N/N=C/c3ccco3)n[nH]2)s1 | 99 | 98 | 10 | 101 | 102 | 11
CN(C)S(=O)(=O)c1cccc(C(=O)OCC(=O)Nc2sccc2C#N)c1 | -63* | -17* | -4 | -59* | 21* | 33
Cc1cc2nnc(SCC(=O)NCC3CCCO3)n2c2ccccc12 (stereo not given) | 100 | 100 | 11 | 102 | 101 | 12
O=C(NCCc1c[nH]c2ccccc12)c1ccc(-n2cnnn2)cc1 | 169 | 133 | 67* | 147 | 106 | 26
Cn1ncc2c(=O)n(CC(=O)NC34CC5CC(CC(C5)C3)C4)cnc21 | 104 | 122 | 84* | 105 | 102 | 26
c1ccc(-c2onc3c2CCCC3)cc1 | 97 | 110 | 8 | 101 | 108 | 242*
NC(=O)c1ccc(N=Nc2c(-c3ccccc3)[nH]n(-c3ccccc3)c2=O)cc1 | 108 | ? | 63* | 114 | 108 | 11
COC(=O)c1ccc(/C=N/OCC(=O)NCc2ccc(F)cc2)cc1 | 110 | ? | 54* | 112 | 100 | 16
O=c1c2ccccc2c2ccccc2c(=O)n1Cc1ccco1 | 108 | 102 | 34 | 101 | 103 | 19
CCOC(=O)C1CC(C)=C(C)CC1C(=O)O (stereo not given) | 101 | ? | 2 | 101 | 99 | nt
CCOC(=O)c1c(-c2cccc3ccccc23)csc1NC(=O)C1C2CCC(O2)C1C(=O)O (stereo not given) | 99 | 97 | 15 | 98 | 99 | 18
C=CCSC1=NNC(c2ccc(C(C)(C)C)cc2)=NN1 | 105 | ? | 13 | 114 | 101 | nt
CCOc1ccccc1NC(=O)N1C2CCCC1CC(NC(=O)C1CC1)C2 (stereo not given) | 98 | 101 | 8 | 101 | 101 | 96*
Cc1ccccc1NC(=O)Cn1nnc(-c2ccc(CN3CCC(C)CC3)cc2)n1 | 102 | ? | 8 | 103 | 105 | nt
O=C(NCCSc1ccccc1)c1cncc(Br)c1 | 106 | 123 | 91* | 106 | 101 | 18
CC12CCC(C(=O)Nc3nc4ccccc4s3)(OC1=O)C2(C)C (stereo not given) | 104 | 103 | 20 | 104 | 102 | 10
Cc1cc(C)n(CC(O)CN(c2ccccc2)S(=O)(=O)c2ccccc2)n1 (stereo not given) | 116 | 146 | 67* | 100 | 96 | 39
Cc1ccc2ccc(S(=O)(=O)n3nc(C)cc3C)cc2c1 | 109 | 120 | 54* | 108 | 103 | 27
O=C(NN1C(=O)c2ccccc2C1=O)c1ccc2c(c1)C(=O)N(CC1CCCO1)C2=O (stereo not given) | 110 | ? | 52* | 112 | 104 | nt

Screens from PubChem BioAssay.
